In PubChem BioAssay (Tox21):
Records with an inconclusive call do not appear. Values without a mark were called inactive. Calls of active or inactive are those of the source. Calls follow the shape of the full dose curve.

assay: qHTS assay for small molecules that induce genotoxicity in human embryonic kidney cells expressing luciferase-tagged ATAD5 - cell viability (AID 651634); conditions: HEK293T ATAD5-luc cells viability, CellTiter-Fluor, 15.5 h; series mostly up to 83.3 µM; activity, negative = cytotoxicity: at the top concentration; also: nearly all actives have a fitted effect of over 25% in size
Description: National Center for Advancing Translational Sciences [NCATS]
NIH Chemical Genomics Center [NCGC]
U.S. Environmental Protection Agency [EPA]
National Institutes of Environmental Health Sciences [NIEHS]
National Toxicology Program [NTP]
U.S. Food and Drug Administration [FDA]
Enhanced Level of Genome Instability Gene 1 (ELG1; human ATAD5) protein levels increase in response to various types of DNA damage. Using a luciferase reporter-gene tagged with ElG1, a cell-based assay [developed by Kyungjae Myung, NHGRI, NIH] was used to measure the induction of ATAD5 in human embryonic kidney cells (HEK293T). So, increase in luciferase activity can be used to identify the compounds that cause genetic stress. In addition to genotoxicity, these cells were also used to test for cytotoxicity by measuring the protease activity within live cells.
Tox21 Assay Protocol Summary:
For cytotoxicity screening, 2,000 cells in 5 uL/well were dispensed into white, solid-bottom 1536-well plates using a Multidrop Combi (Thermo Scientific) dispenser. Following transfer of 23 nL compound or DMSO vehicle by a pin tool, the plates were incubated 15.5 hr at 37C and 5% CO2. 1 ul CellTiter-Fluor reagent (Promega, Madison, WI) was then added to each plate and following 30 min incubation at 37C, fluorescence intensity was quantified on a ViewLux CCD-based plate reader.
% is scaled to controls: 0 for no effect and ±100 for the full control effect; potency is read from the fitted curve at half-maximal effect.

Structure (SMILES) | activity, negative = cytotoxicity | Potency
CCOC(=O)[C@@H](N)CS | -15.8% | –
NC(=O)c1ccc[n+]([C@@H]2O[C@H](COP(=O)([O-])OP(=O)(O)OC[C@H]3O[C@@H](n4cnc5c(N)ncnc54)[C@H](O)[C@@H]3O)[C@@H](O)[C@H]2O)c1 | -0.959% [at 39.1 µM] | –
OCCO[C@@H]1[C@@H](O)[C@H](O)[C@@H](CO)O[C@@H]1O | 5.04% | –
O=C(O[C@H]1CN2CCC1CC2)N1CCc2ccccc2[C@@H]1c1ccccc1 | -12% | –
CO[C@@]1(NC(=O)C2SC(=C(C(N)=O)C(=O)O)S2)C(=O)N2C(C(=O)O)=C(CSc3nnnn3C)CS[C@@H]21 (stereo not given in full) | 9.16% [at 39.1 µM] | –
NC(=O)Oc1ccc(Cc2ccccc2)cc1 | -3.4% | –
C[C@]12C=CC(=O)N[C@@H]1CC[C@@H]1[C@@H]2CC[C@]2(C)[C@@H](C(=O)Nc3cc(C(F)(F)F)ccc3C(F)(F)F)CC[C@@H]12 | 19.4% | –
C=C(NC(=O)C(=C)NC(=O)c1csc(C2=N[C@@H]3c4csc(n4)[C@H]4NC(=O)c5csc(n5)[C@H]([C@](C)(O)[C@@H](C)O)NC(=O)[C@H]5CSC(=N5)C(=CC)NC(=O)C([C@@H](C)O)NC(=O)c5csc(n5)[C@]3(CC2)NC(=O)[C@H](C)NC(=O)C(=C)NC(=O)[C@H](C)NC(=O)C([C@@H](C)CC)NC2C=Cc3c([C@H](C)O)cc(nc3C2O)C(=O)O[C@@H]4C)n1)C(N)=O (stereo not given in full) | -11.3% [at 39.1 µM] | –
COc1cc(S(C)=O)ccc1-c1nc2ncccc2[nH]1 (stereo not given) | 16.4% | –
CCCCCCCCCCCCCCCCCCCCCCO | 5.43% | –
O=C(NCCNCC(O)COc1ccc(O)cc1)N1CCOCC1 (stereo not given) | 11.5% | –
CCCCC/C=C\CCC(=O)N[C@H]1[C@H](Oc2c3cc4cc2Oc2ccc(cc2Cl)[C@@H](O[C@@H]2O[C@H](CO)[C@@H](O)[C@H](O)[C@H]2NC(C)=O)[C@@H]2NC(=O)[C@H](NC(=O)[C@@H]4NC(=O)[C@H]4NC(=O)[C@@H](Cc5ccc(c(Cl)c5)O3)NC(=O)[C@H](N)c3ccc(O)c(c3)Oc3cc(O)cc4c3)c3ccc(O)c(c3)-c3c(O[C@H]4O[C@H](CO)[C@@H](O)[C@H](O)[C@@H]4O)cc(O)cc3[C@@H](C(=O)O)NC2=O)O[C@H](CO)[C@@H](O)[C@@H]1O | 10.6% [at 39.1 µM] | –
CCC(C)(C)OC(=O)N[C@@H](Cc1c[nH]c2ccccc12)C(=O)N[C@@H](CCSC)C(=O)N[C@@H](CC(=O)O)C(=O)N[C@@H](Cc1ccccc1)C(N)=O | 7.2% | –
CC(C)(C)C(=O)OCOC(=O)[C@@H]1N2C(=O)[C@@H](N=CN3CCCCCC3)[C@H]2SC1(C)C | 39.3% [at 39.1 µM] | –
O=P(O)(O)OC(CO)CO | -3.39% | –
CCC(c1ccccc1)c1noc(CCN(CC)CC)n1 (stereo not given) | -10.3% | –
CS(=O)(=O)Nc1cc2occ(NC=O)c(=O)c2cc1Oc1ccccc1 | 12.8% | –
O=c1[nH]cnc2[nH]cc(CN3CCCCC3)c12 | -8.25% | –
CC(C)CCC[C@@H](C)[C@H]1CC(=O)C2=C3CC[C@H]4C[C@@H](O)CC[C@]4(C)[C@H]3CC[C@@]21C | -4.65% | –
CCC(Oc1ccccc1)C(=O)N[C@@H]1C(=O)N2[C@@H]1SC(C)(C)[C@@H]2C(=O)O (stereo not given in full) | 23.7% | –

Structure (SMILES) | activity, negative = cytotoxicity | Potency
CNC(=O)c1c(I)c(C(=O)NCC(=O)Nc2c(I)c(C(=O)O)c(I)c(C(=O)NCCO)c2I)c(I)c(N(C)C(C)=O)c1I | 12.9% | –
CC(=O)Nc1ccc(OC(=O)c2ccccc2O)cc1 | -10.2% | –
NC[C@@H]1O[C@H](O[C@H]2[C@@H](O)[C@H](O[C@@H]3[C@@H](O)[C@H](N)C[C@H](N)[C@H]3O[C@H]3O[C@H](CO)[C@@H](O)[C@H](O)[C@H]3N)O[C@@H]2CO)[C@H](N)[C@@H](O)[C@@H]1O | -8.5% | –
CC1(C)S[C@@H]2[C@H](NC(=O)C(C(=O)Oc3ccc4c(c3)CCC4)c3ccccc3)C(=O)N2[C@H]1C(=O)O (stereo not given in full) | 6.63% | –
Cc1cc(C(=O)NNCc2ccccc2)no1 | -4.78% [at 39.1 µM] | –
CCNC(=O)[C@@H]1CCCN1C(=O)[C@H](CCCN=C(N)N)NC(=O)[C@H](CC(C)C)NC(=O)[C@@H](CC(C)C)NC(=O)[C@H](Cc1ccc(O)cc1)NC(=O)[C@H](CO)NC(=O)[C@H](Cc1c[nH]c2ccccc12)NC(=O)[C@H](Cc1cnc[nH]1)NC(=O)[C@@H]1CCC(=O)N1 | -11.8% | –
CS(=O)(=O)OCC(O)C(O)COS(C)(=O)=O (stereo not given) | 19.2% | –
CCCc1nc(C(C)(C)O)c(C(=O)OCc2oc(=O)oc2C)n1Cc1ccc(-c2ccccc2-c2nn[nH]n2)cc1 | -7.56% | –
CC(C)(C)NC[C@H](O)COc1ccccc1C1CCCC1 | 3.39% [at 39.1 µM] | –
OC1OC[C@@H](O)[C@H](O)[C@@H]1O (stereo not given in full) | 13% | –
COc1ccc(C2(C#N)CCC(C(=O)O)CC2)cc1OC1CCCC1 (stereo not given) | 22.2% | –
CC(CN(C)C)CN1c2ccccc2S(=O)(=O)c2ccccc21 (stereo not given) | -3.9% | –
O=c1oc2cc(O)ccc2s1 | 5.99% | –
Clc1ccc(COC(Cn2ccnc2)c2ccc(Cl)cc2Cl)c(Cl)c1 (stereo not given) | -10.1% [at 39.1 µM] | –
CCOC(=O)O[C@]1(C(=O)COC(=O)CC)CC[C@H]2[C@@H]3CCC4=CC(=O)C=C[C@]4(C)[C@H]3[C@@H](O)C[C@@]21C | -6.97% [at 39.1 µM] | –
COc1cc(-c2ccc(-[n+]3nc(-c4ccccc4)nn3-c3ccc([N+](=O)[O-])cc3)c(OC)c2)ccc1-[n+]1nc(-c2ccccc2)nn1-c1ccc([N+](=O)[O-])cc1 | – | 29.8 µM (active)
CCC(=O)O[C@@H]1CC(=O)O[C@H](C)C/C=C/C=C/[C@H](O)[C@H](C)C[C@H](CC=O)[C@H](O[C@@H]2O[C@H](C)[C@@H](O[C@H]3C[C@@](C)(O)[C@@H](OC(=O)CC)[C@H](C)O3)[C@H](N(C)C)[C@H]2O)[C@H]1OC | 4.69% [at 39.1 µM] | –
O=C(O)[C@H]1/C(=C/CO)O[C@@H]2CC(=O)N21 | 6.91% | –
CC(/C=C/C=C(\C)C(=O)O[C@@H]1O[C@H](CO[C@@H]2O[C@H](CO)[C@@H](O)[C@H](O)[C@H]2O)[C@@H](O)[C@H](O)[C@H]1O)=C\C=C\C=C(C)\C=C\C=C(/C)C(=O)O[C@@H]1O[C@H](CO[C@@H]2O[C@H](CO)[C@@H](O)[C@H](O)[C@H]2O)[C@@H](O)[C@H](O)[C@H]1O | -10.7% | –
O=C(OCc1ccccc1)c1cccnc1 | 25.4% | –
